Measured values as given in paper PMC4336329 (PLoS ONE, 2015).
The whole screen tested about 310,000 compounds, of which about 14,000 (4.5%) showed an effect of 50% or more. The effect is printed as a negative number. Shown is part of a subset that was picked to be rich in strong results.

The compounds below were run against human ether-à-go-go-related gene (hERG) potassium channel (human, UniProt Q12809) (assay: primary screen, population patch clamp on CHO cells stably expressing hERG; higher = less effect of the substance).
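Further: peak tail current of the secondary pulse compared with the same well before compound.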

Sequence of human ether-à-go-go-related gene (hERG) potassium channel (Q12809 whole entry, looked up): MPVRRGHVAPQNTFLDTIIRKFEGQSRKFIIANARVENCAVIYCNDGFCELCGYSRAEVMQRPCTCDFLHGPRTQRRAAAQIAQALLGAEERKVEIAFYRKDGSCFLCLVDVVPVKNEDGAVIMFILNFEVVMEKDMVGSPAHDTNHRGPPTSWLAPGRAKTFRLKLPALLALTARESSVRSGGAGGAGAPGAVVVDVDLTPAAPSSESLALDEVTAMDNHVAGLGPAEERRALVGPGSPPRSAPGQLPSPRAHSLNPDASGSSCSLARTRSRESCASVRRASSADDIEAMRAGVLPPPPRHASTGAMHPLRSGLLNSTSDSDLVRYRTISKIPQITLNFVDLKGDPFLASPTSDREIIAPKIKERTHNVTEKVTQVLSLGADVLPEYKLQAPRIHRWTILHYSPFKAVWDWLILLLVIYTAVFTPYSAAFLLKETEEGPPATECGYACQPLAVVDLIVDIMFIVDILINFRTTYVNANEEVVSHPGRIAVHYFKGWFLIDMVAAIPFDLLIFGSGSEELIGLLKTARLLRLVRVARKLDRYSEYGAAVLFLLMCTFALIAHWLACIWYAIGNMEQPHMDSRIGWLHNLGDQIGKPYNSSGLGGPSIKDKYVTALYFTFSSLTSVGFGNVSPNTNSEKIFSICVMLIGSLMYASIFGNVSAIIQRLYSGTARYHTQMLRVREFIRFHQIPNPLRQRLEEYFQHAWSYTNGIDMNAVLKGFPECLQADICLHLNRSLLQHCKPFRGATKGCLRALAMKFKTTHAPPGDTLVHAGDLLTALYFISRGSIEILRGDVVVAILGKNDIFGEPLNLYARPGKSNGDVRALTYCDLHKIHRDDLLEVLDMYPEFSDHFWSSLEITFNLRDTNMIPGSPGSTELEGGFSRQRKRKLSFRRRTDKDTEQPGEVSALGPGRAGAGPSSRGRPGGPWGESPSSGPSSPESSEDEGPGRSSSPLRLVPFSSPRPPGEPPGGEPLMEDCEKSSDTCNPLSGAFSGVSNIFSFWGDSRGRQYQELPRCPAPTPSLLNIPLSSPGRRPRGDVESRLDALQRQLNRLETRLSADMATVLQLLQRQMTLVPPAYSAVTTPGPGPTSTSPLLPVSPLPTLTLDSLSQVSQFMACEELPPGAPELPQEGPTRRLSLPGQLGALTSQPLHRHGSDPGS

Compound | hERG current change (%, negative = inhibition) at 10uM
Cc1ccc(Nc2ncc(C(=O)NCCCN3CCN(C)CC3)c3ccccc23)cc1Cl | -61.1%
Cc1ccc2cccc(Oc3ncnc4sc(C)c(C)c34)c2n1 | 15.3%
COC(=O)C1CCN(C(=O)c2cc3c(=O)n4cccc(C)c4nc3n2Cc2ccccc2)CC1 | 13.2%
Cc1ccn2c(=O)c(NC(=O)c3cccc4ccccc34)c(C)nc2c1 | -1.31%
COc1cccc(C=O)c1OCCN1C(=O)c2ccccc2C1=O | 4%
CCOc1cc(-c2noc(CCC(=O)NCCc3ccccc3)n2)ccc1OC | 1.79%
CCN(CC(=O)NCc1ccc(Cl)cc1)C(=O)/C=C/c1ccc(C#N)cc1 | -62%
O=C(CN1CCN(c2ccc(F)cc2)CC1)N(C1CCCC1)C1CCS(=O)(=O)C1 (centres unmarked) | -40.4%
Cc1ccc(OCC(=O)Nc2ccc(S(=O)(=O)Nc3ccccn3)cc2)cc1C | 24.4%
COc1cc2cc(C(=O)N3CCN(c4ccccc4OC)CC3)[nH]c2cc1OC | 24.5%
Cc1ccc(SCc2ccc(C(=O)N3CCCC3)cc2)cc1 | -30.1%
Cc1cc(C)n(CCOc2ccc(Br)cc2)n1 | 1.08%
Cc1cc(C)c2nc(-n3nc(C)cc3N)cc(C)c2c1 | 20%
COc1ccc(CCn2c(C3CCCCC3)nc3c(c(=O)c4ccccc4n3C)c2=O)cc1OC | -8.08%
Cc1cn2c(-c3ccncc3)nnc2s1 | 7.96%
CCN(CC)c1ccc(NC(=O)c2ccc(Br)o2)cc1 | -24.3%
CCc1ccc(OCC(=O)N/N=C\c2ccco2)c([N+](=O)[O-])c1 | -67.4%
CCCn1c(N)c(N(CCOC)C(=O)c2ccc(N(C)S(=O)(=O)c3ccc(C)cc3)cc2)c(=O)[nH]c1=O | 7.32%
CN1CCN(C(=O)C2=C[C@@H](C3CC3)C[C@@H](OCc3ccc(CO)cc3)O2)CC1 | 16.5%
COc1ccc(CCC(=O)Nc2nc3ccccc3[nH]2)cc1OC | -55.7%
O=C(CSc1nc2ccccc2[nH]1)N1CCCCC1 | -2%
Cc1cccc(NC(=O)CCN2CCN(C/C=C/c3ccccc3)CC2)c1.Cl | -74%
CCc1cc2c(NC(Cc3c[nH]c4ccccc34)C(=O)O)nc(C)nc2s1 (centres unmarked) | 31.3%

Compound | hERG current change (%, negative = inhibition) at 10uM
CCCCCC(=O)N1CCN(S(=O)(=O)c2ccc3c(c2)OCCO3)CC1 | -61%
O=C(N/N=C/c1ccccc1C(=O)O)c1ccncc1 | 18.3%
COc1ccc(CC(=O)Nc2cc(C)on2)cc1 | 5.74%
Nc1cc2c(cc1[N+](=O)[O-])OCCO2 | 5.64%
CCNc1nc(NCC)nc(SCCOc2ccc(C)cc2)n1 | -40.6%
Cc1ccc(NC(=O)c2cc(=O)n(Cc3ccccc3)c(=O)[nH]2)cc1C | 35.8%
CC1=CC(C/C(C)=C/COc2ccc3ccc(=O)oc3c2)OC1=O (centres unmarked) | 2.36%
CCOC(=O)C1CCN(C(=O)Cn2cnc3sc(C)c(S(=O)(=O)N4CCOCC4)c3c2=O)CC1 | -14%
CC(CNC(=O)c1cccs1)c1ccc([N+](=O)[O-])cc1 (centres unmarked) | 4.3%
COc1ccc(C)cc1-n1c(SCC(=O)Nc2cc(C)on2)nc2sc(C)c(C)c2c1=O | -2.19%
Cc1nn2c(NCCOCCO)c3c(nc2c1-c1ccccc1)CCCC3 | -74.2%
CC(C)=CCCC(C)CN1CCC(n2nccc2NC(=O)c2cccnc2)CC1 (centres unmarked) | -52.1%
Cn1c(-c2ccccc2)cnc1NCc1ccccc1 | -21.3%
O=C(CSc1nnc(-c2cccnc2)n1Cc1ccco1)NCc1ccc2c(c1)OCO2 | -33.2%
COc1ccccc1NC(=O)CSCc1cc(=O)n2ccsc2n1 | 13.3%
O=[N+]([O-])c1cc(S(=O)(=O)N2CCCC2)ccc1OCCOc1ccccc1 | -32.4%
O=C(c1ccco1)N1CCN(Cc2cccc(C(F)(F)F)c2)CC1 | -5.15%
CCOC(=O)c1cc(-c2ccc(C)cc2)n(CCC(=O)NCCCOC)c1C | -11.5%
CCOC(=O)C1(CC2CCCCO2)CCN(Cc2nccn2-c2ccc(OC)cc2)CC1 (centres unmarked) | -5.78%
Cc1nc(SCC(=O)N2CCOCC2)c2c(C)c(C)sc2n1 | 1.76%
CC(=O)n1cc(/C=N/NC(N)=S)c2ccccc21 | -18.4%
COc1ccc2c(C)c(CC(=O)N3C[C@H]4C[C@@H](C3)c3cccc(=O)n3C4)c(=O)oc2c1OC | -1.03%
CC1CCN(C(C)C(=O)Nc2cc(S(=O)(=O)N3CCCCC3)ccc2Cl)CC1 (centres unmarked) | -18.3%

Compound | hERG current change (%, negative = inhibition) at 10uM
Cl.Cn1nnnc1SCCNCc1ccccc1OCc1ccc(F)cc1 | -29.6%
CCN(CC)CCOc1nnc(-c2ccc(OC)cc2)c2ccccc12 | -65%
COc1ccc(CCN(C)C(=S)Nc2ccc(SC(F)F)cc2)cc1OC | -74.7%
COc1ccc(CCn2c(=S)[nH]c3cc(C(=O)NCc4ccco4)ccc3c2=O)cc1OC | -1.08%
CCSc1nsc(NC(=O)Nc2cccc(C(C)=O)c2)n1 | 10.5%
O=C(c1ccc(-c2cccc(Cl)c2)o1)N1CCN(c2ccc([N+](=O)[O-])cc2)CC1 | -58.9%
Nc1nn(S(=O)(=O)c2ccccc2)cc1-c1ccc([N+](=O)[O-])cc1 | -9.96%
Cc1cccc(Nc2ccc(S(=O)(=O)N3CCOCC3)cc2[N+](=O)[O-])c1 | -30.2%
COc1ccc(C(=O)Nc2ccc(NC(=O)c3cccs3)cc2)cc1[N+](=O)[O-] | 5.49%
Cc1ccccc1-c1nc(C#N)c(NCc2ccco2)o1 | -57.2%
O=C(CC(Cc1ccccc1)C(=O)O)Nc1ccccc1 (centres unmarked) | 25.2%
CCCc1cc(=O)oc2cc(OCC(=O)N3CCN(C(=O)C4COc5ccccc5O4)CC3)ccc12 (centres unmarked) | -65.9%
Cc1ccc(C)c(OC(C)C(=O)Nc2nccs2)c1 (centres unmarked) | 3.8%
CCC(=O)NC(=S)NNC(=O)COc1ccc(Br)cc1 | 14.4%
Cc1cc2c(ncn2C)c(NS(=O)(=O)c2ccc(Cl)cc2)c1C | -1.18%
COc1ccc(CC(C)NCCC(c2ccccc2)c2ccccc2)cc1 (centres unmarked) | -71.5%
O=C(c1c(F)cccc1F)N1CCC(n2nnc3cc(C(F)(F)F)ccc32)CC1 | -21.4%
CNC(=O)c1c2c(nc3ccc(Br)cc13)CCCC2 | 1.9%
CC(C)CC(=O)NC(=S)Nc1sc2c(c1C(N)=O)CCC2 | 15.7%
COc1ccc(O)c(/C=N/NC(=O)c2ccc(OCc3cccc(Br)c3)cc2)c1 | 9.95%
Cc1csc(NC(=O)CCC(=O)N(CC(=O)NC2CCCC2)c2ccccc2)n1 | -3.43%
C/C(CC(=O)Nc1ccc2ccccc2c1)=N\NC(=O)c1ccc(O)c(O)c1 | -6.73%
CCN(CC)S(=O)(=O)c1ccc(Oc2ccccc2)cc1 | -20.7%

Compound | hERG current change (%, negative = inhibition) at 10uM
COc1ccc(CNC(=O)C(c2cccs2)N(C(=O)c2csnn2)C2CC2)cc1 (centres unmarked) | -12.2%
N#CCC(=O)N/N=C/c1ccccc1Cl | 6.55%
CCN(CC)S(=O)(=O)c1ccc(OC)c(NC(=O)C2CC(=O)N(c3ccc(C)cc3)C2)c1 (centres unmarked) | -19.6%
Cc1ccc(CNC(=O)c2ccc(Cl)c(S(=O)(=O)N3CCCCC3)c2)cc1 | -27.3%
CC1CN(CCOc2cccc(Oc3ccccc3)c2)CC(C)O1.O=C(O)C(=O)O (centres unmarked) | 5.01%
CCOC(=O)C1CCCN(C(=O)c2ccc(Cl)c(S(=O)(=O)N3CCCCC3)c2)C1 (centres unmarked) | -13.8%
CCOC(=O)c1c(-c2ccccc2)oc2ccc(O)c(CN3CCCC3)c12 | -64.3%
COc1ccc(CCNC(=S)N(C)C)cc1OC | 32.8%
CC(C)C[C@@H](CO)N1CCN(Cc2cccnc2)CCC1=O | 3.69%
CN1CCN(c2ccc(S(=O)(=O)N3CCCCC3)cc2NC(=O)Cc2c(F)cccc2Cl)CC1 | -21.8%
CN(CC(=O)Nc1ccc(F)cc1)C(=O)COC(=O)C1CCN(c2ccc(C(F)(F)F)cn2)CC1 | -65.5%
O=C(NCc1ccc2c(c1)OCO2)C1CCC(=O)N1C1CCCCC1 (centres unmarked) | -9.26%
CC(C)Cn1c(N)c(C(=O)COC(=O)c2cc(F)cc(F)c2)c(=O)n(C)c1=O | -42.1%
CC12CCC(C(=O)NCc3ccco3)(OC1=O)C2(C)C (centres unmarked) | 2.02%
COc1cccc(CN2CCN(Cc3cc(OC)c(OC)c(OC)c3)CC2)c1OC.O=C(O)C(=O)O | -8.03%
O=C(c1ccc(Br)cc1)c1cc([N+](=O)[O-])ccc1N1CCOCC1 | -30.7%
CCOC(=O)N1CCC(N2Cc3cccc(C(=O)Nc4ccc(N(CC)CC)cc4C)c3C2=O)CC1 | -7.16%
CCC(O)CNc1nc(SC)nc2sc3c(c12)CCN(C)C3 (centres unmarked) | 0.847%
C/C(=N\NC(=O)c1cccc(S(=O)(=O)N2CCOCC2)c1)c1ccc(C#N)cc1 | -52.6%
Cc1ccccc1Cn1cc(/C=N/n2cnnc2)c2ccccc21 | 14.8%
